Results published in the supplement of paper PMC6555819.

Legend:
Experiment in all cases: PBM binding z-score (relative to random genomic background probes); higher = stronger binding; sequences stand for … in GC…GCGATTGACAGCGTAGAATGAAGG
[1] = system: FXR:RXRa (NR concentration 270 nM, RXRa partner concentration 90 nM)
In short: (§1)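 Regression normalization was applied to scanned fluorescence from custom Agilent 4×180K protein-binding microarrays. Before scanning, arrays were incubated 1 h with ligand-free nuclear receptor dimers, and binding was detected with antibodies against each partner (one per run). Binding z-scores use the random background probes as reference.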

[2] = system: LXRa:RXRa (NR concentration 270 nM, RXRa partner concentration 90 nM)
In short: as §1

[3] = system: LXRa homodimer (NR concentration 270 nM)
In short: as §1

[4] = system: LXRb:RXRa (NR concentration 270 nM, RXRa partner concentration 90 nM)
In short: as §1

[5] = system: LXRb homodimer (NR concentration 270 nM)
In short: as §1

[6] = system: PPARa:RXRa (NR concentration 270 nM, RXRa partner concentration 90 nM)
In short: as §1

[7] = system: PPARg:RXRa (NR concentration 180 nM, RXRa partner concentration 90 nM)
In short: as §1

[8] = system: PPARg:RXRa 270nM:90nM, anti-RXR (NR concentration 270 nM, RXRa partner concentration 90 nM)
In short: as §1

[9] = system: PPARg:RXRa 30nM:10nM, anti-RXR (NR concentration 30 nM, RXRa partner concentration 10 nM)
In short: as §1

[10] = system: PPARg:RXRa 90nM:30nM, anti-RXR (NR concentration 90 nM, RXRa partner concentration 30 nM)
In short: as §1

[11] = system: PPARg:RXRa DBDmut IVT, anti-RXR (DBD mutation: RXRa K156A/R161A, NR concentration 270 nM, RXRa partner concentration 90 nM)
In short: as §1

[12] = system: PPARg:RXRa IVT, anti-PPARg (NR concentration 270 nM, RXRa partner concentration 90 nM)
In short: as §1

[13] = system: PPARg DBDmut:RXRa IVT, anti-PPARg (DBD mutation: PPARg1 K132A/R137A, NR concentration 270 nM, RXRa partner concentration 90 nM)
In short: as §1

[14] = system: PPARg DBDmut IVT, anti-PPARg (DBD mutation: PPARg1 K132A/R137A, NR concentration 270 nM)
In short: as §1

[15] = system: PPARg homodimer (NR concentration 180 nM)
In short: as §1

[16] = system: PXR:RXRa (NR concentration 270 nM, RXRa partner concentration 90 nM)
In short: as §1

[17] = system: PXR homodimer (NR concentration 270 nM)
In short: as §1

[18] = system: RARa:RXR (NR concentration 270 nM, RXRa partner concentration 90 nM)
In short: as §1

[19] = system: RARa homodimer (NR concentration 270 nM)
In short: as §1

[20] = system: RARb:RXRa (NR concentration 270 nM, RXRa partner concentration 90 nM)
In short: as §1

Sequence | PBM binding z-score [1] | PBM binding z-score [2] | PBM binding z-score [3] | PBM binding z-score [4] | PBM binding z-score [5] | PBM binding z-score [6] | PBM binding z-score [7] | PBM binding z-score [8] | PBM binding z-score [9] | PBM binding z-score [10] | PBM binding z-score [11] | PBM binding z-score [12] | PBM binding z-score [13] | PBM binding z-score [14] | PBM binding z-score [15] | PBM binding z-score [16] | PBM binding z-score [17] | PBM binding z-score [18] | PBM binding z-score [19] | PBM binding z-score [20]
AGTCAAAGTTCCTCTAGGTAACGTAAGATATGCT | -0.245 | -0.144 | -0.104 | -0.00782 | -0.432 | 0.0097 | 0.612 | 0.996 | 0.256 | 0.424 | -0.227 | 1.14 | -0.00849 | 0.378 | -0.0696 | 0.0815 | -0.225 | 0.241 | 0.00507 | 0.881
CCTGCTACGTCAATGGTCAGCTAAAGCAGCTCGC | -0.5 | -0.409 | -0.45 | -0.531 | -0.36 | -0.295 | -0.37 | -0.498 | -0.833 | -0.566 | 0.218 | -0.566 | -1.15 | -0.483 | -0.41 | -0.469 | -0.413 | -0.14 | -0.629 | 0.0938
TCTGCTAGGTCAACGATGGCCAGCTAATCTGCTA | 3.09 | 2.21 | -0.626 | 1.34 | -0.287 | 3 | 2.34 | 2.77 | 1.8 | 2.37 | 4.07 | 4.02 | 0.274 | -0.0746 | 0.165 | 0.871 | -1.29 | 1.9 | -0.648 | 3.94
ACTCGGAGGACGAAGGTCAGAGCTACGCCAGTGA | 0.736 | 1.2 | -0.109 | 0.941 | -0.551 | 2.3 | 2.67 | 3.52 | 1.07 | 3.02 | -0.0159 | 0.85 | -1.22 | -0.524 | 1.01 | 1.4 | -0.0782 | 1.77 | 0.154 | 2.81
AGATCGAGGGCACGCTGAGTTGATAGCAGAGTAG | 0.624 | 0.579 | -0.704 | 0.248 | -0.854 | 1.83 | 1.76 | 1.47 | 0.155 | 0.951 | 3.66 | 3.58 | 1.3 | 0.665 | -0.311 | 1.31 | 0.0547 | 0.734 | -0.531 | 2.42
CCGACTGGGGCATAAGGTTACAATAAGCCAGCCC | 0.415 | 1.46 | -0.348 | 0.936 | -0.85 | 1.9 | 2.58 | 3.36 | 0.985 | 2.68 | 3.12 | 3.35 | -1.72 | -1.42 | 0.586 | 0.38 | -0.291 | 1.17 | -0.0919 | 1.58
ATGGAAAGGTCGAAGGTGAGTATACCCACCCGAA | 4.22 | 3.27 | 0.0491 | 2.82 | 0.401 | 4.71 | 4.84 | 5.14 | 2.3 | 4.32 | -0.138 | 2.06 | 1.21 | 0.517 | 1.61 | 2.99 | 0.649 | 4.14 | 0.905 | 3.78
TAGCCTAGGTCATTCAGAGGCCAGTATAGAAAGC | 4.56 | 3.63 | 0.829 | 2.82 | 0.598 | 3.63 | 2.34 | 2.29 | 0.542 | 1.47 | 1.43 | 2.85 | 0.547 | 0.364 | 2 | 2.58 | -0.166 | 3.25 | -0.206 | 4.09
TCTGCTAGGTCAACGATGGTCACCTAATCTGCTA | 3.57 | 2.97 | 0.264 | 2.05 | -0.183 | 3.49 | 2.96 | 3.36 | 1.98 | 2.76 | 4.12 | 4.82 | 0.776 | 0.398 | 0.811 | 2.12 | -0.994 | 2.8 | -0.586 | 4.2
TCATATAGGTAAATGCTAGGTGAAAGACCGATCT | 1.17 | 1.12 | 0.232 | 0.72 | -0.0647 | 1.48 | 1.22 | 2.38 | 3.79 | 2.96 | 3.73 | 2.45 | 1.16 | 1.31 | 1.02 | 0.594 | 0.174 | 0.931 | 0.867 | 0.44
CCGCGTAGGTTATGGGGCATTCAGGCAACGGTGA | 0.332 | 0.33 | -0.277 | 0.756 | -0.566 | 1.43 | 0.613 | 1.17 | -0.391 | 0.458 | 0.695 | 0.593 | -1.12 | -0.878 | 0.303 | -0.0775 | -0.606 | 0.609 | 0.000588 | 0.985
GCTATTAGTTGAAAGGGCAACAGAATGATTCTCG | 0.533 | 0.675 | 0.402 | 0.947 | -0.00324 | 2.47 | 3.11 | 4.2 | 2.77 | 4.54 | 0.52 | 1.11 | 0.63 | 0.276 | 1.36 | 0.774 | 0.784 | 1.47 | 1.15 | 2.09
TAGCCTAGGTCATTGGGCCAGCATAGTACGCATC | 3.88 | 3.2 | 0.466 | 1.87 | -0.0227 | 3.46 | 3.57 | 3.71 | 0.617 | 2.5 | 2.61 | 3.89 | 0.103 | -0.682 | 0.524 | 1.58 | -0.351 | 2.11 | -0.399 | 3.64
CAAAGTAGGTCAAAGGTCAAAGTCGAGCCAACCA | 8.51 | 7.21 | 5.79 | 7.26 | 3.36 | 7.84 | 14.1 | 11.4 | 14.4 | 13.2 | 8.81 | 9.31 | 4.15 | 2.43 | 4.72 | 7.22 | 2.39 | 8.98 | 3.23 | 5.92
ACTATCAGGCCAAGTTTGGGTCACTCAAACAAAG | 0.363 | 0.344 | -0.188 | 0.871 | 0.576 | 1.51 | 0.155 | 0.318 | -0.0574 | 0.171 | 0.297 | 1.51 | 1.26 | 0.453 | 1 | 0.896 | 0.251 | 1.83 | -0.177 | 2.12
